Reference: PubChem BioAssay AID1004 (SRMLSC, 2008)
Values without a mark were called inactive. The source made the active and inactive calls.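 Rule for the calls: active = viability at 10 µM of 29.74% or lower, 3 SD below the compound median; inactive = the rest.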

experiment: viability of HCT116 lacking mutant beta-catenin – cell-based, DP diverse set, validation, pilot screen (AID 1004); conditions: HCT116 (mutant beta-catenin deleted) viability, CellTiter-Glo, 60 h; at 10 µM; stronger effect = lower value

Compound | viability
COc1ccc(CCN(C)CCCN2CCc3cc(OC)c(OC)cc3CC2=O)cc1OC | 102%
COc1ccc(CC(N)C(=O)N[C@H]2[C@@H](O)[C@H](n3cnc4c(N(C)C)ncnc43)O[C@@H]2CO)cc1 (stereo partly drawn) | 7.16% (active)
CC(=O)N[C@H]1C(O[C@@H]2O[C@H](C[C@@H](O)[C@H]3O[C@@H](N4CCC(=O)NC4=O)[C@H](O)[C@@H]3O)[C@H](O)[C@H](O)[C@H]2NC(=O)/C=C/CCCCCCCCCCC(C)C)OC(CO)[C@@H](O)[C@@H]1O (stereo partly drawn) | 55.1%
CC(C)NCC(O)COc1cccc2ccccc12 (stereo not drawn) | 94.6%
C=C1C(=O)[C@]23[C@H](O)[C@H]1CC[C@H]2[C@@]12COC3(O)[C@H](O)[C@@H]1C(C)(C)CC[C@@H]2O | 88%
COc1ccc2nc(S(=O)Cc3ncc(C)c(OC)c3C)[nH]c2c1 (stereo not drawn) | 96.8%
COc1cc(-c2ccc(=O)[nH]n2)ccc1OC(F)F | 105%
C[C@@H]1CC[C@]2(C(=O)O)CC[C@]3(C)C(=CCC4[C@@]5(C)C[C@@H](O)[C@H](O)[C@@](C)(CO)C5CC[C@]43C)C2[C@H]1C (stereo partly drawn) | 100%
C=C(CCC12O[C@H](C(=O)O)[C@@](O)(C(=O)O)[C@](C(=O)O)(O1)[C@H](OC(=O)/C=C/[C@@H](C)C[C@@H](C)CC)[C@H]2O)[C@@H](OC(C)=O)[C@H](C)Cc1ccccc1 | 100%
NS(=O)(=O)c1cc(C(=O)O)c(NCc2ccco2)cc1Cl | 96.3%
CCC(C)CCCCC(=O)N[C@@H](CCN)C(=O)N[C@H](C(=O)N[C@@H](CCN)C(=O)N[C@H]1CCNC(=O)C([C@@H](C)O)NC(=O)[C@@H](CCN)NC(=O)[C@H](CCN)NC(=O)[C@H](CC(C)C)NC(=O)[C@@H](CC(C)C)NC(=O)[C@H](CCN)NC1=O)[C@@H](C)O (stereo partly drawn) | 94.3%
O=C(O)c1cc([N+](=O)[O-])ccc1NCCCc1ccccc1 | 99.6%
COc1ccc2cc3[n+](cc2c1OC)CCc1cc2c(cc1-3)OCO2 | 99.8%
CC[N+](CC)(CC)CC(=O)Nc1c(C)cccc1C | 101%
Nc1nc2ncc(CNc3ccc(C(=O)NC(CCC(=O)O)C(=O)O)cc3)nc2c(=O)[nH]1 (stereo not drawn) | 95.3%
NC(=O)c1cccc(N)c1 | 108%
CN1C2CCC1CC(OC(=O)C(CO)c1ccccc1)C2 (stereo not drawn) | 97.1%
CC1(C)CCC[C@@](C)([C@H]2CC[C@]3(C)[C@@H]2[C@H](O)C[C@@H]2[C@@]4(C)CC[C@H](O)C(C)(C)[C@@H]4[C@@H](O)C[C@]23C)O1 | 97.9%
